Results published in PubChem BioAssay (NCATS).
Inconclusive results are not listed. The source made the active and inactive calls. Unless noted, the call rests on the fitted dose curve; in most records, active means well fitted curve in the direction sought with a large enough effect; inconclusive means small, poorly fitted or top-dose-only effect, or another doubt; inactive means no such curve, though single readings can be large; an effect the other way counts as inactive or inconclusive.

Key:
[1] = Cytometric Cell-Based qHTS for Inhibitors of the mTORC1 Signaling Pathway in MEF (Tsc2-/-, p53-/-) Cells (AID 2660);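 further: Tsc2 and p53 null MEFs carrying empty vector with compound for 24 h; percent of cells above a phospho-rpS6 to PI ratio cutoff in each well; series mostly up to about 38 µM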
How it was run: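 Cells are plated, treated with compound for 24 hrs at 37 degree Celsius, then fixed, blocked and immunostained for phospho-rpS6 Ser235/236. Propidium iodide counterstain follows. Per-well % positive cells is derived from the PI-normalized phospho-S6 signal.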

[2] = High Content Imaging Cell-Based qHTS for Inhibitors of the mTORC1 Signaling Pathway in MEF (Tsc2-/-, p53-/-) Cells (AID 2666);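 further: percent of cells scored positive for phospho-rpS6 Ser235/236 immunostaining by imaging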
How it was run: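 MEF Tsc2-/- p53-/- (empty vector), DMEM/10% FBS; cpd 24 h 37 °C; PFA fix, Alexa-488 p-rpS6 S235/236 Ab, Hoechst; imaged; rapamycin-defined inhibition; % positive cells/well.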

[3] = High Content Imaging Cell-Based qHTS for Inhibitors of the mTORC1 Signaling Pathway in MEF Cells (AID 2667);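 further: Tsc2-/- p53-/- MEFs stably re-expressing wild-type Tsc2 exposed 24 h; series mostly up to about 38 µM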
How it was run: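 Read-out is the share of phospho-rpS6-positive cells per well, from Hoechst-normalized Alexa-488 Ser235/236 staining imaged on IN Cell. Cells: WT Tsc2-expressing Tsc2-/-, p53-/- MEFs exposed to compound for 24 hrs.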

[4] = Cytometry Cell-Based qHTS for Inhibitors of the mTORC1 Signaling Pathway in MEF cells (AID 2668);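 further: Tsc2-/- p53-/- mouse embryonic fibroblasts stably re-expressing wild-type Tsc2; percent cells positive for phospho-rpS6 Ser235/236 relative to propidium iodide stain; series mostly up to about 38 µM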
How it was run: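 In MEFs grown in DMEM + 10% FBS, a 24 hrs compound exposure preceded imaging of phospho-rpS6 Ser235/236 by laser-scanning cytometry.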

[5] = Validation screen for small molecules that induce DNA re-replication in MCF 10A normal breast cells (AID 463097); further: nearly all actives have a fitted effect of over 60% in size
How it was run: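 Following 48 hr compound incubation (37 C, 5% CO2), MCF 10A cells receive Hoechst for 40 min at 37 C. Nuclei are then scanned (excitation 405 nm, emission 500-530 nm) for total fluorescence intensity.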

[6] = target: Ubiquitin carboxyl-terminal hydrolase 2 (Homo sapiens) (UniProt O75604); assay: qHTS Validation Assay for Inhibitors of Ubiquitin-specific Protease USP2a Using CHOP2 as the Reporter (AID 463106)
How it was run: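 Fluorescence read-out at Ex 485nm/Em 531nm after 60min RT, following addition of 25nM Ub-CHOP2 plus 25nM reporter substrate to USP2 core (10nM) pretreated 30min with compound. Data normalized to NEM full inhibition; concentration-response curves fitted.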

[7] = target: DNA polymerase III PolC-type (Bacillus subtilis (strain 168)) (UniProt P13267); assay: qHTS Validation Assay for the Inhibitors of DNA Replication in Gram-Positive Bacteria (AID 485295);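 further: reconstituted holoenzyme with PolC plus beta clamp SSB and primase; PicoGreen fluorescence of double-stranded DNA made on primed circular M13 template; series mostly up to about 57 µM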
How it was run: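 Inhibition of DNA synthesis by the reconstituted PolC holoenzyme, monitored through PicoGreen staining of dsDNA formed from ssM13Gori, dNTPs and NTPs, with compound preincubation and room-temperature reaction.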

[8] = target: Tumor susceptibility gene 101 protein (Homo sapiens) (UniProt Q99816); assay: qHTS Validation Assay for Iinhibitors of HIV-1 Budding by Blocking the Interaction of PTAP/TSG101 (AID 485342; calls by dose curve)
How it was run: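 Compound wells held the Tsg101 binding domain (10 uM) and a FITC-conjugated PTAP peptide (50 nM) in buffer at pH 7.5 containing 0.15 M NaCl and 0.01% Tween 20; polarization was recorded after 20 min, r.t.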

[9] = qHTS Validation Assay to Find Inhibitors of Chronic Active B-Cell Receptor Signaling (AID 485345; active means well fitted curve in the direction sought with a large enough effect in the main read-out, with a control signal flat, not every such curve was filed as active)
How it was run: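 TMD8 ABC-DLBCL cells stably carrying doxycycline-inducible IkappaBalpha–green luciferase fusion plus unfused red luciferase; compounds 46 uM to 3 nM, 4 h at 37C with doxycycline. Corrected green/red luminescence ratio normalized to 10 uM MG-132 and basal cell wells; curves fitted.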

[10] = target: Beta-2 adrenergic receptor (Homo sapiens) (UniProt P07550); assay: qHTS validation assay of beta-arrestin-biased ligands of beta2-adrenergic receptor (AID 485366)
How it was run: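 Compound series up to 46 microM applied to beta2-AR/beta-arrestin Tango cells, 18 hr, 37 degrees C, 5% CO2. Read-out: tTA-driven luciferase luminescence, converted to %Activity; concentration-response curves assigned curve classes.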

[11] = target: ATP-dependent 6-phosphofructokinase (Trypanosoma brucei brucei) (UniProt O15648); assay: qHTS Validation Assay to Find Inhibitors of T. brucei phosphofructokinase (AID 485368)
How it was run: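 qHTS format, up to 57 uM. PFK 1.25 nM; F6P 0.5 mM; ATP 0.1 mM; 5 mM MgCl2, 0.01% Tween20, 0.1% BSA; 0.1 M TEA pH 8.0; 45 min RT; ADP-Glo readout; no-enzyme control = full inhibition.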

[12] = Quantitative high throughput screen for delayed death inhibitors of the malarial parasite plastid, 48 hour incubation (AID 488752); further: nearly all actives have a fitted effect of over 65% in size
How it was run: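 First, compound was pinned into RPMI 1640 medium containing 0.5% Albumax. Next, reporter-parasite-infected erythrocytes were added to 2% hematocrit and 0.1% parasitemia. After 48 h at 37 C under 5% CO2, luciferase detection reagent was added and luminescence read.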

[13] = target: Thioredoxin reductase 1, cytoplasmic (Rattus norvegicus) (UniProt O89049); assay: qHTS Assay for Inhibitors of Mammalian Selenoprotein Thioredoxin Reductase 1 (TrxR1) (AID 488773); conditions: Potency: inhibition;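 further: drop in NADPH fluorescence over an 8 min run after selenite addition; series mostly up to about 57 µM; nearly all actives have a fitted effect of over 40% in size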
How it was run: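 Inhibition is scored from the loss of NADPH fluorescence between first and last reads of an 8-min kinetic run. Selenite (400 uM) was the substrate, added after 15 min compound preincubation at room temperature.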

[14] = target: Flap endonuclease 1 (Homo sapiens) (UniProt P39748); assay: qHTS Validation Assay for the Inhibitors of Human Flap endonuclease 1 (FEN1) (AID 488816)
How it was run: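 Enzyme reagent 10 nM; cpds pinned; 15 min RT preinc.; substrate 50 nM final; reads t=0 and 15 min; no-enzyme buffer wells as neg. control; normalized data, 4-parameter Hill fit.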

[15] = target: M-phase phosphoprotein 8 (Homo sapiens) (UniProt Q99549); assay: qHTS Validation Assay for Inhibitors for MPP8 Chromodomain Interactions with Methylated Histone Tails (AID 488949);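 further: 50 nM MPP8 with 50 nM peptide preformed then compounds added for 30 min; AlphaScreen signal from MPP8 chromodomain bound to biotinylated H3K9me3 peptide; top concentration of the series differs between compounds; nearly all actives have a fitted effect of over 55% in size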
How it was run: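 Chemiluminescent proximity assay: histidine-tag capture via nickel acceptor beads, biotin peptide via streptavidin donor beads. Protein and peptide each at 50 nM, pH 7.4, with 30 min incubations at room temperature for complex formation, compound exposure and bead binding.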

[16] = target: Chromobox protein homolog 1 (Homo sapiens) (UniProt P83916); assay: qHTS Validation Assay for Inhibitors of HP1-beta Chromodomain Interactions with Methylated Histone Tails (AID 488953);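 further: loss of AlphaScreen luminescence from HP1-beta binding biotinylated H3K9me3 peptide; series mostly up to about 110 µM; nearly all actives have a fitted effect of over 50% in size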
How it was run: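 Disruption of preformed HP1-beta:H3K9me3 peptide complexes (both 50 nM, PBS pH 7.4 with 0.01% Tween-20) is measured by AlphaScreen after 30 min compound exposure at room temperature, using streptavidin donor and nickel chelate acceptor beads at 10 ug/mL final.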

[17] = target: Methanococcus maripaludis chaperonin (MmCpn) (UniProt Q6LX38); assay: High-Throughput Screening for Modulators of Cytosolic Chaperonin Activity: MmCpn Primary Screen (AID 488978)
How it was run: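 HTRF readout (320 nm excitation, 590/665 nm emission) of ADP generated by 50 nM MmCpn hydrolysing 30 uM ATP during 10 min at 37C; compound preincubated 5 min RT.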

[18] = Quantitative high throughput screen for delayed death inhibitors of the malarial parasite plastid, 96 hour incubation (AID 488745);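 further: luciferase-expressing P. falciparum in erythrocytes at 2% hematocrit and 0.1% parasitemia; series mostly up to about 29 µM; nearly all actives have a fitted effect of over 70% in size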
How it was run: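 Readout is firefly luciferase luminescence from an integrated reporter in P. falciparum; lower signal marks inhibited growth. Cultures at 2% hematocrit and 0.1% parasitemia were treated with compound across two generations (96 h, 37 C, 5% CO2).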

[19] = target: Thioredoxin reductase 1, cytoplasmic (Rattus norvegicus) (UniProt O89049); assay: qHTS Assay for Substrates of Mammalian Selenoprotein Thioredoxin Reductase 1 (TrxR1) (AID 488772);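 further: series mostly up to about 57 µM; a drop in NADPH fluorescence below the no-compound background marks a TrxR1 substrate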
How it was run: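 In this dual-purpose format, potential substrates are identified from the first fluorescence read after selenite addition, not from the 8-minute delta. Rat enzyme is preincubated with NADPH and then with compound at ~22 deg C.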

Measured: Potency

Beta-2 adrenergic receptor (Homo sapiens), sequence (P07550 whole entry, looked up): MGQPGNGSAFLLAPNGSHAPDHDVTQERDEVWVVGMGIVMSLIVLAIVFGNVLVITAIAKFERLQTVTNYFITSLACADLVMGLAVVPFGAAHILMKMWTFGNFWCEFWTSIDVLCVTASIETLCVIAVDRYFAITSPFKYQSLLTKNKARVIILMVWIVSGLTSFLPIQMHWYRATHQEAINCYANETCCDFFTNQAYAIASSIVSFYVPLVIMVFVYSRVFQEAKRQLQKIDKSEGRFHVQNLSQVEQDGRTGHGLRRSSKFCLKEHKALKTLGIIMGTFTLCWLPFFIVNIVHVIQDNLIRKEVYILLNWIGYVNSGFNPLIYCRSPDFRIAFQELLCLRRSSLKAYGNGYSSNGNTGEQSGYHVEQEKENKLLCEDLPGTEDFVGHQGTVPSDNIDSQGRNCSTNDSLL
Methanococcus maripaludis chaperonin (MmCpn), sequence (Q6LX38 1-543): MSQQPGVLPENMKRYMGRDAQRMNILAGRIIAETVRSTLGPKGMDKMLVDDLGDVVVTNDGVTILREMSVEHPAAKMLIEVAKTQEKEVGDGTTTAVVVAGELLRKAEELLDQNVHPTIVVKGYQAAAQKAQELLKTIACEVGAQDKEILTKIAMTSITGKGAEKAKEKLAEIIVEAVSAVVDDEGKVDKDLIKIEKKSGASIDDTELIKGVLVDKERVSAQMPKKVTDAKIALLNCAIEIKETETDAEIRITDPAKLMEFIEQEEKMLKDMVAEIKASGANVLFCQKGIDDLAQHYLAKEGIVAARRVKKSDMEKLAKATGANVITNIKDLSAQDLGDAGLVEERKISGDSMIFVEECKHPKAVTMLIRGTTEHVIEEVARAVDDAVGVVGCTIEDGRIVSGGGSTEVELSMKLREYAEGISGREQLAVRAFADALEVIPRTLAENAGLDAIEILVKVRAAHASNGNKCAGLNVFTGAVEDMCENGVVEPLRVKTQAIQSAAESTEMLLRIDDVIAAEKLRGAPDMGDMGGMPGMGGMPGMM
Ubiquitin carboxyl-terminal hydrolase 2 (Homo sapiens), sequence (O75604 whole entry, looked up): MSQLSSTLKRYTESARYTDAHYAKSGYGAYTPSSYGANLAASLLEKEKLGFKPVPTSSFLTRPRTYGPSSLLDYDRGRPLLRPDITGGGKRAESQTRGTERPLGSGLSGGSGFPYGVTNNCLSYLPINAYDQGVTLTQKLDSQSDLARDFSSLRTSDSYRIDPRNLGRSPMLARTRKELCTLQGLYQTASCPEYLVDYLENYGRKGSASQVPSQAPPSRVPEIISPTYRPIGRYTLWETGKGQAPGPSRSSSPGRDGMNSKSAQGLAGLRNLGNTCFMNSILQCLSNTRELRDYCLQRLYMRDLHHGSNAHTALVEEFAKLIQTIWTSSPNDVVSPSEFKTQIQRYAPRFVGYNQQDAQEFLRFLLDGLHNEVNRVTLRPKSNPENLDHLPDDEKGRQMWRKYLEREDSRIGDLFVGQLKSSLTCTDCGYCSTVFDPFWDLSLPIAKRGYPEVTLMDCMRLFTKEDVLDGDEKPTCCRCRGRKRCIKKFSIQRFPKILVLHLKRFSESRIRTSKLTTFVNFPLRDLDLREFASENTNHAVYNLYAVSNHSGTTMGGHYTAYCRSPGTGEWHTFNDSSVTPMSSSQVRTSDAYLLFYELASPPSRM
Thioredoxin reductase 1, cytoplasmic (Rattus norvegicus), sequence (O89049 whole entry, looked up): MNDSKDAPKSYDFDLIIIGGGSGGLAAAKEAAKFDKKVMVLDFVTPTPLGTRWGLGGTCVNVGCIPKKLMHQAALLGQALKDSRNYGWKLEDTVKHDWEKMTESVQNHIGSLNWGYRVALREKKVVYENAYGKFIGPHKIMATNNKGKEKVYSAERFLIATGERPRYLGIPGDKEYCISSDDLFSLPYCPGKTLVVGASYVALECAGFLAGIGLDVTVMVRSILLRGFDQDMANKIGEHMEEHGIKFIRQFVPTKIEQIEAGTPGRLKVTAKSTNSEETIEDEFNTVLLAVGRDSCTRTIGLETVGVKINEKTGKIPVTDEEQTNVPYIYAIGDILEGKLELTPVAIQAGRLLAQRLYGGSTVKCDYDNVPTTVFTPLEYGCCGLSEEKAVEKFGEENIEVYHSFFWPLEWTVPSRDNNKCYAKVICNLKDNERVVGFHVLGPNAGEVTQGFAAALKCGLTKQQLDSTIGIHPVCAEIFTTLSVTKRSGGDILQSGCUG
DNA polymerase III PolC-type (Bacillus subtilis (strain 168)), sequence (P13267 whole entry, looked up): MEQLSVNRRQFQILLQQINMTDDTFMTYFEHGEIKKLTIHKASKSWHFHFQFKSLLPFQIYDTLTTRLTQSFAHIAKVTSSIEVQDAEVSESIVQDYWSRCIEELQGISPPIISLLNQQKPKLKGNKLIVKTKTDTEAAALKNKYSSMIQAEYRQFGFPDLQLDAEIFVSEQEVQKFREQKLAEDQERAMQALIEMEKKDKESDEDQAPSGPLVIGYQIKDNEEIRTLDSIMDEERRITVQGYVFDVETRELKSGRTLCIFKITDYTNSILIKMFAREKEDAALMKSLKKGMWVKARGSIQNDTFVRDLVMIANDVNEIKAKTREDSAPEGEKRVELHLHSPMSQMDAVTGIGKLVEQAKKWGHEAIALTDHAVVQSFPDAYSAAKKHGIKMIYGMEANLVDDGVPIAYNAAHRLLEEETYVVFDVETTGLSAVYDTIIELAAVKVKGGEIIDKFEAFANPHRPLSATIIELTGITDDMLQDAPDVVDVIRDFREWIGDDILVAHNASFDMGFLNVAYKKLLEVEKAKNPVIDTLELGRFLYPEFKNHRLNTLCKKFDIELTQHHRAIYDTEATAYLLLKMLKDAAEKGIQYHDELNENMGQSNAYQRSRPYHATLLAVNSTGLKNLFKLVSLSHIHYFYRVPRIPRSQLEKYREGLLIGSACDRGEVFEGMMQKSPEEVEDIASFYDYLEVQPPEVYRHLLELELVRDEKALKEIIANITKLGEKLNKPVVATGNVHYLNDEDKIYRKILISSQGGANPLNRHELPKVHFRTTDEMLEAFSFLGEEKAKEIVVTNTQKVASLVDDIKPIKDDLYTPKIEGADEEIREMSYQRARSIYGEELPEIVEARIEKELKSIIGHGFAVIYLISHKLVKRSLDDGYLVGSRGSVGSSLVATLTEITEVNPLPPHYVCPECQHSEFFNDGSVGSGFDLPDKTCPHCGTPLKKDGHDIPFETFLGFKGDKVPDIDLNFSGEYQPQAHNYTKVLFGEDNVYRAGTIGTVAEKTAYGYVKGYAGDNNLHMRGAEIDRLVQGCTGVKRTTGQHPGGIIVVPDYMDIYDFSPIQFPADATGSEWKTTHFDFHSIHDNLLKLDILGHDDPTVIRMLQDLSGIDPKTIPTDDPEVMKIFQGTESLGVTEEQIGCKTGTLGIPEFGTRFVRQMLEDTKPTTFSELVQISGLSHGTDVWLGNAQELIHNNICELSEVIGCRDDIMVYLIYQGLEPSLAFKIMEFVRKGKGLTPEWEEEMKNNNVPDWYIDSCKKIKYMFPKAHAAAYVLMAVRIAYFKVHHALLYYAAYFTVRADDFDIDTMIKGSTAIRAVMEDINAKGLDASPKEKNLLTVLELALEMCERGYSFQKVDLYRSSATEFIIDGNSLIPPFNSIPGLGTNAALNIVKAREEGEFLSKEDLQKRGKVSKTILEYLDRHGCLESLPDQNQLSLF
M-phase phosphoprotein 8 (Homo sapiens), sequence (Q99549 whole entry, looked up): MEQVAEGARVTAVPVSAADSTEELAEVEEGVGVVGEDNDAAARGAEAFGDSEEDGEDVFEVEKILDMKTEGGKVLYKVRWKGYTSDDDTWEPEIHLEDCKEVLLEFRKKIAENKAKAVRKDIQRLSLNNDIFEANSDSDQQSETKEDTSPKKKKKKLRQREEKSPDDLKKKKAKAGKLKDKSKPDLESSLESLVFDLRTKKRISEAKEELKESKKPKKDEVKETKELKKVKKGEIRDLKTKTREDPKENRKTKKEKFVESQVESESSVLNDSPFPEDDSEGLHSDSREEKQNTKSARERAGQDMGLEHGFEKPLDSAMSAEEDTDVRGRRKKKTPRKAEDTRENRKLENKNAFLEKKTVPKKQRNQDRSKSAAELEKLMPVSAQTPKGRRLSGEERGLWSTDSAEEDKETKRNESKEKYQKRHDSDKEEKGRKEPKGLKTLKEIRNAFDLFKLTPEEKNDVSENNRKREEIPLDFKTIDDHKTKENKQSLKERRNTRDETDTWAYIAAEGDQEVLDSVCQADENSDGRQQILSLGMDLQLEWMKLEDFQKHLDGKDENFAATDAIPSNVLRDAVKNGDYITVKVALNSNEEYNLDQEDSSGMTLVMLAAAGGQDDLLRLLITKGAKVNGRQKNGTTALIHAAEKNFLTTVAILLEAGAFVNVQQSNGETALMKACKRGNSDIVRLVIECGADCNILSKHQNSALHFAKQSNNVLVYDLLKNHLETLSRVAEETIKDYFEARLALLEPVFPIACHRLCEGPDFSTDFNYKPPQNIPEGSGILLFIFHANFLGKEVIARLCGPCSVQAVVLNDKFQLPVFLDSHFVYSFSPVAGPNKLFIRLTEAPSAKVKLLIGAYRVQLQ
ATP-dependent 6-phosphofructokinase (Trypanosoma brucei brucei), sequence (O15648 whole entry, looked up): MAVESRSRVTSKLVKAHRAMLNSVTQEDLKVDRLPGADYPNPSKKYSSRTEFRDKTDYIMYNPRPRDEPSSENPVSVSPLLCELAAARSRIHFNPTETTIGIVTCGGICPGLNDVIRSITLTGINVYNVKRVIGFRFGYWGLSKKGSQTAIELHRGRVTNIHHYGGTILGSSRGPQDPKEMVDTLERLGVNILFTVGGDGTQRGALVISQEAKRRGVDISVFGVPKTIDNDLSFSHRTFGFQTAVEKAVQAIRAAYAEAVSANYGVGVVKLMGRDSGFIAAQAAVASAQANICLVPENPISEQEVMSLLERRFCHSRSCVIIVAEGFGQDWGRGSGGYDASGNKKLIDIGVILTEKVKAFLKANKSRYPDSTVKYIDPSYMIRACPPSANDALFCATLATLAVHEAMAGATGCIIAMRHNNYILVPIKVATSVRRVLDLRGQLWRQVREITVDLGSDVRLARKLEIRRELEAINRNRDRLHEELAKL
Chromobox protein homolog 1 (Homo sapiens), sequence (P83916 whole entry, looked up): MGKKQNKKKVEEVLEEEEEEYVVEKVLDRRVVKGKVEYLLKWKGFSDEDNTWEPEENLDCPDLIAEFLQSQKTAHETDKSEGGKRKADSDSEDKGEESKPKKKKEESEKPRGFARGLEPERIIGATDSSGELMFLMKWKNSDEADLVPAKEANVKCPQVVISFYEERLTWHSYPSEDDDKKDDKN

COc1ccc(C(=O)NCc2cccnc2)cc1C(=O)NCc1cccnc1
not listed: [18] | [19]
inactive: all other assays above

NC(=O)CNCCC(c1ccccc1)c1ccccc1
not listed: [11]
inactive: all other assays above

C=CC[C@H](N)C(=O)O
not listed: [11]
inactive: all other assays above

NC(=O)c1cc[n+](CC2=C(C(=O)O)N3C(=O)[C@@H](NC(=O)[C@@H](c4ccccc4)S(=O)(=O)[O-])[C@H]3SC2)cc1
not listed: [11] | [13] | [16] | [17]
inactive: all other assays above

COc1cc2c(CCNC(C)=O)c[nH]c2cc1O
not listed: [18]
inactive: all other assays above

N[C@@H](CCCC(=O)O)C(=O)O
not listed: [11]
inactive: all other assays above

NOCC(=O)O
not listed: [12] | [18]
inactive: all other assays above

O=C(O)/C=C/c1ccc(O)c(O)c1
not listed: [17] | [18]
inactive: all other assays above
